{"source": "PubChem BioAssay AID2314", "about": "(National Center for Advancing Translational Sciences (NCATS), 2010)", "note": "The whole screen tested about 300,000 compounds, of which about 37,000 (12%) were called active. This is one part of a sample in which actives are shown more often than they occur. Values without a mark were called inactive. Rule as the data show it: active = max response mostly above about 13% (no sharp cut-off); inactive = mostly below about 14%."}
{"assay": "Cycloheximide Counterscreen for Small Molecule Inhibitors of Shiga Toxin; also: read at 38.3 µM for the half of the compounds with a filed dose; 0% is about no effect", "conditions": "cell reporter, cycloheximide protein synthesis inhibition counterscreen; stronger effect = higher value"}
{"smiles": "COc1ccc(NS(=O)(=O)c2ccc(N3CCN(CCO)CC3)c([N+](=O)[O-])c2)cc1", "max response": "1.31%"}
{"smiles": "O=C(NNS(=O)(=O)c1ccc([N+](=O)[O-])cc1)C1CCCCC1", "max response": "10.1%"}
{"smiles": "CCOC(=O)C1CN(S(=O)(=O)c2ccc(F)cc2)C1", "max response": "1.16%"}
{"smiles": "C=CCNC(=S)N/N=C/c1ccc(C)s1", "max response": "31.5% (active)"}
{"smiles": "O=C(NCc1ccccc1)C(c1ccco1)N(C(=O)c1csnn1)c1ccccc1F", "note": "(stereo unspecified)", "max response": "-6.55%"}
{"smiles": "COc1ccc(-n2c(SCC(=O)NCc3ccco3)nnc2-c2c[nH]c3ccccc23)cc1", "max response": "1.31%"}
{"smiles": "CC(=O)c1ccc(N2CCN(CC(=O)Nc3ccccc3N3CCOCC3)CC2)cc1", "max response": "-0.941%"}
{"smiles": "Cc1ccnc(NC(=O)CCNS(=O)(=O)c2ccc(C)c(C)c2)c1", "max response": "47.8% (active)"}
{"smiles": "O=C(/C=C/c1ccc2c(c1)OCCO2)c1ccc(O)cc1", "max response": "36.6% (active)"}
{"smiles": "CN1/C(=C\\C(=O)c2cccnc2Cl)C(C)(C)c2ccccc21", "max response": "17.7% (active)"}
{"smiles": "CC1(C)SC2C(NC(=O)COc3ccccc3)C(=O)N2C1C(=O)O", "note": "(stereo unspecified)", "max response": "-0.647%"}
{"smiles": "Cc1ccc(C2=C/C(=C\\c3cccnc3)C(=O)O2)cc1", "max response": "-1.01%"}
{"smiles": "CCc1ccccc1NC(=O)CN(c1ccc(OC)cc1OC)S(=O)(=O)c1ccccc1[N+](=O)[O-]", "max response": "10.7%"}
{"smiles": "CC(C)(C)SCCNC(=O)c1cccc([N+](=O)[O-])c1", "max response": "19.6% (active)"}
{"smiles": "COCCCNCCOCCOc1ccc(Cl)cc1Br", "max response": "-3.84%"}
{"smiles": "COc1ccc(-n2cnc3cc(C(=O)NC4CCCC4)ccc32)cc1", "max response": "-1.06%"}
{"smiles": "O=C(O)c1[nH]c2ccccc2c1C(c1cccc(O)c1)c1c(C(=O)O)[nH]c2ccccc12", "max response": "-0.808%"}
{"smiles": "COc1cc2ccccc2cc1C(=O)Nc1ccc(S(=O)(=O)Nc2cc(C)on2)cc1", "max response": "-2.65%"}
{"smiles": "CCN1CCN(C(=O)c2ccccc2N(C)S(=O)(=O)c2ccc(C)cc2)CC1", "max response": "-3.44%"}
{"smiles": "Cc1cc(=O)n2nc(N3CCCC(C(=O)NCc4ccc(Cl)cc4)C3)sc2n1", "note": "(stereo unspecified)", "max response": "-2.2%"}
{"smiles": "Cc1ccc(NC(=O)CC(=O)Nc2ccc(C)cc2)cc1", "max response": "-2.02%"}
{"smiles": "COc1ccccc1Oc1nc(-c2cccnc2)nc2ccccc12", "max response": "6.84%"}
{"smiles": "Cc1ccc(S/C(=N\\S(=O)(=O)c2ccc(Cl)cc2)c2ccccc2)cc1", "max response": "-3.74%"}
{"smiles": "O=C(c1cccc([N+](=O)[O-])c1)N1CCN(Cc2ccccc2)CC1", "max response": "-6.89%"}
{"smiles": "O.O.O.O=S(=O)([O-])OC[C@H]1O[C@@H](O[C@]2(COS(=O)(=O)[O-])O[C@H](OS(=O)(=O)[O-])[C@@H](OS(=O)(=O)[O-])[C@@H]2OS(=O)(=O)[O-])[C@H](OS(=O)(=O)[O-])[C@@H](OS(=O)(=O)[O-])[C@@H]1OS(=O)(=O)[O-].[Al]", "max response": "-3.55%"}
{"smiles": "CSc1ccc(CN2C(=O)NC3(CCCCCC3)C2=O)cc1", "max response": "-3.95%"}
{"smiles": "Cc1cccc(N2C(=O)SC(SC(=Nc3ccccc3)Nc3ccccc3)C2=O)c1", "note": "(stereo unspecified)", "max response": "50% (active)"}
{"smiles": "CC1CCCCN1CCCNC(=O)Cn1ncc2c([nH]c3ccccc32)c1=O", "note": "(stereo unspecified)", "max response": "-1.43%"}
{"smiles": "Cc1ccc(Cn2c(SCC(=O)N/N=C/c3ccccc3OCC(=O)O)nc3ccccc32)cc1", "max response": "3.56%"}
{"smiles": "Cc1cc(C)c(OCC(=O)N(Cc2cccs2)C2CCS(=O)(=O)C2)c(C)c1", "note": "(stereo unspecified)", "max response": "8.48%"}
{"smiles": "CCOc1ccccc1N1CCN(C(=O)COc2ccc3c(C)cc(=O)oc3c2)CC1", "max response": "-3.54%"}
{"smiles": "CC(=O)N/C(=N/c1nc(C)cc(C)n1)Nc1ccc(F)cc1F", "max response": "-4.27%"}
{"smiles": "CCNC(=O)CC1C(=O)N(c2ccc(OC)cc2)C(=O)N1CCOC", "note": "(stereo unspecified)", "max response": "-2.06%"}
{"smiles": "COc1ccccc1-n1c(O)c(C=NC2CC2)c(=O)[nH]c1=O", "max response": "-4.22%"}
{"smiles": "CN(Cc1cccnc1)C(=O)c1cc(COc2ccc3ncccc3c2)on1", "max response": "7.18%"}
{"smiles": "C=CCSC(CC)(CC)C(N)=O", "max response": "-2.64%"}
{"smiles": "NS(=O)(=O)c1cccc(NC(=O)CC23CC4CC(CC(Br)(C4)C2)C3)c1", "max response": "-0.826%"}
{"smiles": "c1ccc(-c2cc(N3CCCCC3)c3ccccc3n2)cc1", "max response": "-6.32%"}
{"smiles": "CCC(C)Sc1nc2c(cnn2-c2ccc(F)cc2)c(=O)[nH]1", "note": "(stereo unspecified)", "max response": "3.85%"}
{"smiles": "Cc1ccccc1Nc1scc(-c2ccc(Br)cc2)[n+]1-c1ccccc1C", "max response": "12.1%"}
{"smiles": "CCOC(=O)N1CCN(S(=O)(=O)c2ccc(-n3cnnn3)cc2)CC1", "max response": "-0.729%"}
{"smiles": "COc1ccc(C(=O)NC2CC(C)(C)NC(C)(C)C2)cc1OC", "max response": "-1.7%"}
{"smiles": "Cc1ccc(C(=O)O)cc1-c1ccc(/C=C2\\SC(=O)N(CC(=O)Nc3ccc4c(c3)OCO4)C2=O)o1", "max response": "-2.31%"}
{"smiles": "COc1ccc(CNC(=O)c2cc(C(=O)C3CC3)c[nH]2)cc1", "max response": "-0.249%"}
{"smiles": "CC(C(=O)NCC1CCCCC1)N(C)Cc1cccc(Cl)c1", "note": "(stereo unspecified)", "max response": "-4.34%"}
{"smiles": "COc1ccc(CCNC(=O)C2CC3Cn4c(nc5cc(C)c(C)cc54)C3N2C)cc1", "note": "(stereo unspecified)", "max response": "-2.66%"}
{"smiles": "CCc1[nH]nc(C(=O)N2CCCC(CO)(Cc3ccc(F)cc3F)C2)c1C", "note": "(stereo unspecified)", "max response": "-3.79%"}
{"smiles": "COc1ccc(-c2nnc(SCC(=O)c3cccs3)o2)c(OC)c1", "max response": "51.4% (active)"}
{"smiles": "COc1ccc(-c2noc(C(C)NS(=O)(=O)c3ccc(NC(C)=O)cc3)n2)cc1", "note": "(stereo unspecified)", "max response": "-8.48%"}
{"smiles": "O=C(CNC(=O)c1ccccc1F)c1ccc(Br)cc1", "max response": "57.7% (active)"}
{"smiles": "O=C(c1cn2ccccc2n1)N1CCc2c([nH]c3ccccc23)C1c1ccccn1", "note": "(stereo unspecified)", "max response": "3.01%"}
{"smiles": "c1ccc2sc(SNC3CCCCC3)nc2c1", "max response": "43.3% (active)"}
{"smiles": "CC(C)Oc1ccc(/C=C(\\NC(=O)/C=C/c2ccco2)C(=O)NCCc2nc3ccccc3[nH]2)cc1", "max response": "5.81%"}
{"smiles": "COc1ccc(NC(=O)N2CCCC(c3nc(-c4ccc(F)cc4)no3)C2)cc1", "note": "(stereo unspecified)", "max response": "27.8% (active)"}
{"smiles": "CC(=O)Nc1ccc(NC(=O)CSc2ncnc3c2cnn3Cc2ccccc2)cc1", "max response": "6%"}
{"smiles": "NC(=O)c1ccc(NC(=O)COC(=O)c2c3c(nc4ccccc24)/C(=C\\c2ccc4c(c2)OCO4)CCC3)cc1", "max response": "38.8% (active)"}
{"smiles": "Cc1ccc2nc(-c3ccc(NC(=O)c4cccnc4)cc3)oc2c1", "max response": "49.6% (active)"}
{"smiles": "C=CCOc1ccc(/C=C2/C(=O)ON=C2C)cc1OCC", "max response": "-0.862%"}
{"smiles": "COc1cccc(CCNC(=O)c2cccc(NC(=O)C3=C(C)OCCS3)c2)c1", "max response": "12%"}
{"smiles": "O=C(OCCN=C1NS(=O)(=O)c2ccccc21)c1cccc([N+](=O)[O-])c1", "max response": "0.837%"}
{"smiles": "N#Cc1ccccc1S(=O)(=O)N1CCN(C(=O)c2cc(-c3ccccc3)nn2-c2ccccc2)CC1", "max response": "-0.928%"}
